This is an account of results in PubChem BioAssay (NCATS).

Molecules are shown by their SMILES. Values joined by “and” are separate entries in the source; they are usually repeats but may differ in a detail not shown here. Equal values may be shown once. Results filed as inconclusive are left out. Active and inactive are the calls of the source. Unless noted, calls follow the shape of the dose curve; as a rule, active = well fitted curve in the direction sought with a large enough effect; inconclusive = small, poorly fitted or top-dose-only effect, or another doubt; inactive = no such curve, though single readings can be large; an effect the other way counts as inactive or inconclusive.

Assay [1] is described as follows: qHTS Assay for Identifying Gametocytocidal Compounds (AID 743244).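 Also: % is scaled to controls: 0 for no effect and ±100 for the full control effect; actives lower the fluorescent signal which means gametocytes are killed.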 To be noted: P. falciparum 3D7 stage III-V gametocytes, alamarBlue, 72 h; max response: stronger effect = lower value. Summed up:
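Late gametocytes (III–V), P. falciparum 3D7; 72 h drug, then 24 h alamarBlue; resazurin reduction read by fluorescence.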

Assay [2] can be described thus: qHTS profiling of the MIPE4 collection as inhibitors of Plasmodium falciparum (3D7) proliferation (AID 743344; call rule not given here;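 also: scaled between DMSO vehicle wells and 0.29 µM artemisinin as full inhibition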). To be noted: P. falciparum 3D7 in erythrocytes, SYBR Green DNA fluorescence, 72 h; at 28.5 µM (top of the series) unless noted. Summed up: (§1)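 Erythrocytes infected with P. falciparum (0.3% parasitemia, 2.5% hematocrit) incubated with compounds 72 h at 37 C, 5% CO2. Lysis with saponin/Triton buffer containing SYBR Green I, overnight at room temperature in the dark; DNA fluorescence (485/535 nm) normalised to 0.29 uM artemisinin and DMSO.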

The nature of assay [3]: qHTS profiling of the MIPE4 collection as inhibitors of Plasmodium falciparum (DD2) proliferation (AID 743345; call rule not given here). To be noted: P. falciparum Dd2 in erythrocytes, SYBR Green DNA, 72 h; at 28.5 µM (top of the series) unless noted. The method in brief: as §1
Assay [4] can be described thus: qHTS profiling of the MIPE4 collection as inhibitors of Plasmodium falciparum (DD2) proliferation (Rep 2) (AID 743346; call rule not given here). To be noted: P. falciparum Dd2 in erythrocytes, SYBR Green DNA, 72 h; at 28.5 µM (top of the series) unless noted. Summed up:
as §1

Assay [5] can be described thus: qHTS profiling of the MIPE4 collection as inhibitors of Plasmodium falciparum (HB3) proliferation (AID 743347; call rule not given here;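 also: plate controls were DMSO vehicle wells for no effect and artemisinin wells for full effect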). The conditions noted are these: P. falciparum HB3 in erythrocytes, SYBR Green DNA, 72 h; at 28.5 µM (top of the series) unless noted. Summed up:
as §1

Assay [6] is described as follows: High-throughput drug toxicity screening in the BPDCN cell line Gen2.2 (AID 1224824; call rule not given here;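 also: cells exposed to compounds for 48 h before reading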). The conditions noted are these: Gen2.2 BPDCN cells; at 45.8 µM (top of the series) unless noted. Summed up: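 CellTiter-Glo luminescence read after 48 h compound exposure at 37 C defines viability; percent activity set with DMSO as 100% and bortezomib (9.2 uM final) as 0%. 500 exponentially growing cells per well, RPMI plus 10% FBS.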

The nature of assay [7]: qHTS assay for measurement of the activity of small molecule inhibitors on Zika virus induced Caspase-3 activity in human iPSC derived neural progenitor cells (hNPCs) (AID 1224857). Also: % of control where 0% means no effect; nearly all actives have a fitted effect of over 65% in size. The method in brief: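 Caspase-3/7 induction by a 6-hour ZIKV infection was quantified with a luminescent Caspase-Glo 3/7 reagent incubated 30 minutes at room temperature. Compounds were preincubated with hNPCs for 1 hour; inhibition was calculated against uninfected and infected control wells.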

The nature of assay [8]: qHTS assay for measurement of the activity of small molecule inhibitors on Zika virus induced Caspase-3 activity in human astrocytoma cells (AID 1224859).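 Also: plate controls were ZIKV-infected untreated cells for no effect and uninfected cells for full effect.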 The method in brief: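 In SNB-19 cells plated at 250 cells/well and grown 16-20 h, compounds were applied 1 h before ZIKV (2 FFU/cell). Six hours later caspase-3/7 luminescence was recorded.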
Assay [9] is described as follows: qHTS assay for small molecule agonists of the antioxidant response element (ARE) signaling pathway measured by Nrf2-dependant transcriptional activity - cell viability counter screen (AID 720653; active = well fitted curve in the direction sought with a large enough effect in the repeat runs; an effect the other way counts as inactive or inconclusive; also: % is scaled to controls: 0 for no effect and ±100 for the full control effect). To be noted: ARE-bla HepG2 viability, CellTiter-Glo ATP luminescence, 16 h; max response: stronger effect = lower value. Summed up:
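ARE-bla HepG2 cells (2,000/well) rested 5 hrs at 37C/5% CO2, then exposed to compounds in DMSO for 16 hrs. Viability was read in the same wells as intracellular ATP by luminescence, 30 min at room temperature after reagent addition.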

Assay [10] in a line: qHTS assay for cell viability of HEK293 cells (AID 743288). Also: % is scaled to controls: 0 for no effect and ±100 for the full control effect; nearly all actives have a fitted effect of over 50% in size. To be noted: ATP luminescence (CellTiter-Glo), 18 h; max response: stronger effect = lower value. The method in brief:
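Total intracellular ATP, measured with a luciferase-coupled reagent, indicates the number of viable HEK293 cells. Exposure to test chemicals lasts 18 h at 37 C in 1,536-well format at 2,000 cells/well.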

Assay [11] can be described thus: qHTS assay for cell viability of the p53RE-bla HCT-116 cell line (AID 743292). Also: % is scaled to controls: 0 for no effect and ±100 for the full control effect; nearly all actives have a fitted effect of over 55% in size. Summed up:
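After plating at 4,000 cells per well and a 5 h rest at 37 C, HCT-116 cells carrying p53RE-bla received test chemicals in DMSO. Sixteen hours later at 37 C, CellTiter-Glo was added and luminescence recorded following 30 min at room temperature.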

Assay [12] can be described thus: qHTS Screen of the MIPE 4.0 Collection Against Ewings Sarcoma (EW8) (AID 1259255).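 Also: 100% = DMSO-treated cells and 0% = medium-only wells without cells; nearly all actives have a fitted effect of over 35% in size.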 Summed up:
(§2)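 Measured: ATP luminescence (CellTiter-Glo) 10 min after reagent addition, following 48 h drug treatment. Relative luciferase units converted to percent activity, with no-cell wells as full and DMSO wells as zero inhibition.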

Assay [13] deals with T1, Hexokinase-4 (Homo sapiens) + Glucokinase regulatory protein (Homo sapiens) (UniProt P35557+Q14397). Put plainly: qHTS assay for inhibitors of recombinant human GCK-GKRP interaction: Diaphorase-coupled assay (AID 743205). Summed up: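 A kinetic fluorescence read (Ex 525/Em 590 nm, every minute for 30 minutes) tracked resorufin from a G6PDH-diaphorase coupled GCK reaction. It contained 10 nM GST-GCK, 10 nM FLAG-GKRP, 5 mM glucose, 0.4 mM ATP in Hepes pH 7.6. Normalized to with/without-enzyme DMSO controls.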

Assay [14] concerns the target T1, Hexokinase-4 (Homo sapiens) + Glucokinase regulatory protein (Homo sapiens). Nature of the assay: qHTS assay for inhibitors of recombinant human GCK-GKRP interaction: ADP-Glo assay (AID 743206).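 Also: plate controls were DMSO plus enzyme for no effect and no enzyme for full effect.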 Summed up:
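GST-GCK and FLAG-GKRP (15 nM each in the dispensed mix, with 2 uM S6P) react with 0.4 mM ATP and 5 mM glucose (final) in Hepes pH 7.6 for 60 min at room temperature. ADP is measured by ADP-Glo luminescence.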

The target is the same in assay [15]. Nature of the assay: qHTS assay for inhibitors of recombinant human GCK-GKRP interaction: HTRF assay (AID 743207).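 Also: 0% = DMSO with GCK present and -100% = DMSO wells lacking GCK.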 Summed up: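 After 60 min equilibration at room temperature with anti-FLAG XL665 and anti-GST antibodies, FRET ratio (665/615 nm, excitation 320 nm) was read. Proteins: GST-GCK and FLAG-GKRP, each 5 nM, plus 2 uM S6P, pH 7.1 buffer; GCK-free wells define minimum signal.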

Assay [16] in a line: qHTS Screen of the MIPE 4.0 Collection Against Ewings Sarcoma (RDES) (AID 1259252). Also: nearly all actives have a fitted effect of over 35% in size. Also: potency is read from the fitted curve at half-maximal effect. Summed up: as §2

T1 sequence (P35557 whole entry, looked up): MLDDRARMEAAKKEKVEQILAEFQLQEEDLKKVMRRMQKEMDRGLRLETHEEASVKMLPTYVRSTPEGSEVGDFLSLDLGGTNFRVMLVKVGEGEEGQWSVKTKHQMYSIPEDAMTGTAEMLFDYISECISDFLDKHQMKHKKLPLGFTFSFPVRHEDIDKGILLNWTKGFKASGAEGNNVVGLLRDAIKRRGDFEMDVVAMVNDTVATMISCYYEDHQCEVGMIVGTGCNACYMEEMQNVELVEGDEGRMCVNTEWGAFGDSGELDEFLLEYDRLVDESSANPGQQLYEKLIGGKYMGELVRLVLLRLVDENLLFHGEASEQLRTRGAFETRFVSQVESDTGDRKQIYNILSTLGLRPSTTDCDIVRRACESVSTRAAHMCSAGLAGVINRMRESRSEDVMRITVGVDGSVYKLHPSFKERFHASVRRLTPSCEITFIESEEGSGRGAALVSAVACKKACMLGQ
T1 sequence (Q14397 whole entry, looked up): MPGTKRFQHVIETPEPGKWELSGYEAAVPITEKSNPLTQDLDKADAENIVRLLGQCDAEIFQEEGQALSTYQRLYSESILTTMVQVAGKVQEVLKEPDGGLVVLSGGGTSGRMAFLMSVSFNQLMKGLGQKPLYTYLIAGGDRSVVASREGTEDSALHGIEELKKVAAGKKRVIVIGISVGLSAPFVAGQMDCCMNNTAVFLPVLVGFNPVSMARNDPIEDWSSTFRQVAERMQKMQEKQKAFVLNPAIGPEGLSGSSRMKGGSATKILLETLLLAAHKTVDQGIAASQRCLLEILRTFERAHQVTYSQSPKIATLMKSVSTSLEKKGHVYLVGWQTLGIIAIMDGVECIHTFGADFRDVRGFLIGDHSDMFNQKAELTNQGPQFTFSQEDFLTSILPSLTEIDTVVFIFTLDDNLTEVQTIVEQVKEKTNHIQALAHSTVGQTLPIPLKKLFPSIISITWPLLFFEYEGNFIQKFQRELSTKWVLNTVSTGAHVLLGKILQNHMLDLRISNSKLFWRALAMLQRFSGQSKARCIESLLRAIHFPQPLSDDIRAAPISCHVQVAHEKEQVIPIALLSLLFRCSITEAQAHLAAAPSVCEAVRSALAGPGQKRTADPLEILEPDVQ

Take `COc1cc(C(C)=O)ccc1OCCCN1CCC(c2noc3cc(F)ccc23)CC1`: the max response in assay [1] is 6.32% (inactive). The parasite growth, % of DMSO control in assay [2] is 29.6%. The parasite growth remaining, % of DMSO control (lower = more inhibition) in [3] stood at 54.6%. The parasite growth, % of control (lower = inhibition) in [4] turned out to be 40.6%. In [5], this compound showed a growth, % of control of 54.6%. Also, the cell viability, % of control (lower = more cytotoxic) in [6] is 69.7%. Besides, the Potency result in assay [7] and in assay [8] was “inactive” in each case.
`Cc1ccc(C)c(OCCCC(C)(C)C(=O)O)c1`: the max response in assay [9] was -1.19% (inactive) and -0.256% (inactive); in assay [1] it was 17.4% (inactive); in assay [10], -0.77% (inactive) and -7.02% (inactive). The Potency entry in assay [11], in assay [7] and in assay [8] was “inactive” throughout. Besides, the parasite growth, % of DMSO control in assay [2] is 5.29%. For the same compound, in assay [3], the parasite growth remaining, % of DMSO control (lower = more inhibition) is 47.3%. In addition, the parasite growth, % of control (lower = inhibition) in [4] amounted to 8.19%. In addition, the growth, % of control in assay [5] was 3.44%. Moreover, the cell viability, % of control (lower = more cytotoxic) in assay [6] was 120%.
In the case of `C=CCc1cc(OC)c(O)c(C(=O)NCCO)c1`, the max response in assay [1] is -5.25% (inactive). The cell viability, % of control (lower = more cytotoxic) in assay [6] is 134%. In addition, the Potency entry in [7], in assay [8] and in assay [12] was “inactive” each time.
For the compound `CC1(C)NC(=O)N(c2ccc([N+](=O)[O-])c(C(F)(F)F)c2)C1=O`, the max response in assay [9] is -27.8% (inactive); in assay [1], 12.7% (inactive) and -11.2% (inactive); in assay [10], -18.9% (inactive). The outcome in [13], in [14] and in [15] was inactive. The Potency result in assay [11], in assay [7], in assay [8], in assay [16] and in assay [12] was “inactive” throughout. The compound further displayed a parasite growth, % of DMSO control in [2] of 83.6%. For the same compound, the parasite growth remaining, % of DMSO control (lower = more inhibition) in assay [3] amounted to 106%. Besides, the parasite growth, % of control (lower = inhibition) in [4] came to 86.1%. In addition, the growth, % of control in assay [5] is 91%. Also, the cell viability, % of control (lower = more cytotoxic) in assay [6] turned out to be 204%.
With `O=C(NCCO[N+](=O)[O-])c1cccnc1`, the parasite growth, % of DMSO control in [2] amounted to 102%. In addition, the parasite growth remaining, % of DMSO control (lower = more inhibition) in [3] was determined as 87%. Besides, in [4], the parasite growth, % of control (lower = inhibition) was 118%. Besides, in assay [5], the growth, % of control was 108%. In addition, the cell viability, % of control (lower = more cytotoxic) in assay [6] amounted to 178%. Also, the Potency entry in [7], in assay [8] and in [12] was “inactive” each time.
Regarding `CN(C)C(=O)COC(=O)Cc1ccc(OC(=O)c2ccc(N=C(N)N)cc2)cc1`, the max response in [1] was 10.2% (inactive). The parasite growth, % of DMSO control in assay [2] worked out at 75%. For the same compound, the parasite growth remaining, % of DMSO control (lower = more inhibition) in assay [3] was determined as 93%. For the same compound, in assay [4], the parasite growth, % of control (lower = inhibition) is 43%. The compound also yielded a growth, % of control in assay [5] of 101%. Besides, the cell viability, % of control (lower = more cytotoxic) in [6] is 129%. In addition, the Potency result in [7] and in assay [8] was “inactive” in each case. Besides, the Potency in [16] is 16.6 µM (active).
On to `Clc1ccc(C(Cn2ccnc2)OCc2c(Cl)cccc2Cl)c(Cl)c1` (stereo not given), for which the parasite growth, % of DMSO control in assay [2] turned out to be 4.82%. Also, the parasite growth remaining, % of DMSO control (lower = more inhibition) in assay [3] was 9.61%. Moreover, the parasite growth, % of control (lower = inhibition) in assay [4] came out at 14.8%. In addition, in assay [5], the growth, % of control was 7.46%. Moreover, the cell viability, % of control (lower = more cytotoxic) in [6] came to 327%. In addition, the Potency result in assay [7] and in assay [8] was “inactive” in each case.
Regarding `NC(=O)Cc1cccc(C(=O)c2ccccc2)c1N`, the max response in [1] was 5.12% (inactive). The parasite growth remaining, % of DMSO control (lower = more inhibition) in assay [3] is 98.5%. For the same compound, in [5], the growth, % of control was 95.3%. The cell viability, % of control (lower = more cytotoxic) in assay [6] is 108%. The Potency result in [7], in assay [8] and in assay [12] was “inactive” throughout.
With `CC(S)C(=O)NCC(=O)O` (stereo not given), the max response in assay [1] was -4.83% (inactive). In [2], this compound returned a parasite growth, % of DMSO control of 95.6%. In addition, the parasite growth remaining, % of DMSO control (lower = more inhibition) in [3] turned out to be 123%. In addition, the parasite growth, % of control (lower = inhibition) in [4] was determined as 91.7%. Besides, the growth, % of control in assay [5] worked out at 95.5%. For the same compound, in assay [6], the cell viability, % of control (lower = more cytotoxic) was 104%. For the same compound, the Potency result in [7], in [8] and in assay [12] was “inactive” each time.
